# From PMC7862700, “An all-to-all approach to the identification of sequence-specific readers for epigenetic DNA modifications on cytosine”
# Experiments:
# Assay in all cases: DAPPL (digital affinity profiling via proximity ligation, sequencing); 10 mM Tris-HCl pH 7.5, 50 mM NaCl, 1 mM DTT, 4% glycerol, room temperature, 30 min; GST-TFs on glutathione beads, 16-mer random dsDNA library, 0.1% formaldehyde crosslink after washing; high values mean tight binding
# Conditions in all cases: protein: recombinant; tags: N-terminal GST; dsDNA, one strand shown
# ELK1 = target: T1, ELK1 (Homo sapiens, UniProt P19419 1-428)
# T1 sequence: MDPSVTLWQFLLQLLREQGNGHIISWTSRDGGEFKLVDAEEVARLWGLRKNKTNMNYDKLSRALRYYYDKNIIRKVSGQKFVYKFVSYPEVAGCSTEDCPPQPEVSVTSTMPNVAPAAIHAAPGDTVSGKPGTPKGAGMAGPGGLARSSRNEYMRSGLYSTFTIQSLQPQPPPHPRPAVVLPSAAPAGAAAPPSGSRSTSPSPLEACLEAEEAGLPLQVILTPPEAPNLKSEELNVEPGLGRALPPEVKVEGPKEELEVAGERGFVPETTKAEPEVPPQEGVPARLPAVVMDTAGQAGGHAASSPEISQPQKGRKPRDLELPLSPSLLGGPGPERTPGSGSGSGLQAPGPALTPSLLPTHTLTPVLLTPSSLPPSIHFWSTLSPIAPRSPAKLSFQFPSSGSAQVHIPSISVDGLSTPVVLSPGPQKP
# Summary of the method: (§1)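 Yeast served to express human transcription factors as GST fusions, which were then captured on glutathione beads and labelled with DNA barcodes. Pooled with a tag-only sample, they were incubated with 200 nmole of a 16-mer random double-stranded DNA library for 30 min at room temperature in Tris/NaCl/DTT/glycerol buffer, washed, crosslinked with 0.1% formaldehyde, ligated by proximity, amplified by PCR and sequenced. Dividing each hexamer's read frequency for a factor by its frequency for the tag-only sample gives the binding signal.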
# GABPA = target: T2, GABPA (Homo sapiens, UniProt Q06546 1-454)
# T2 sequence: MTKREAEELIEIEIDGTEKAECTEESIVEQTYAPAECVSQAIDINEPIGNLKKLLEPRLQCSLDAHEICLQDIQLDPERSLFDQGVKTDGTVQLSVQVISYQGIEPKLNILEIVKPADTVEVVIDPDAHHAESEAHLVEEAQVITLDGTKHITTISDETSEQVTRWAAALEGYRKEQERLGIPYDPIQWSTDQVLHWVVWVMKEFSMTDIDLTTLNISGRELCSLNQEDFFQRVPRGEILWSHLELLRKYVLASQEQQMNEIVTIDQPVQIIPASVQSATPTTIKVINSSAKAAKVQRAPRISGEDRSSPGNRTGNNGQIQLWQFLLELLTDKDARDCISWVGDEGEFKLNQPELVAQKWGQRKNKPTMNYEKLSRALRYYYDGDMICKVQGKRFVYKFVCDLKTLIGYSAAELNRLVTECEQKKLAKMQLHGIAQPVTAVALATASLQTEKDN
# Summary of the method: as §1
# ERG = target: T3, ERG (Homo sapiens, UniProt P11308 1-479)
# T3 sequence: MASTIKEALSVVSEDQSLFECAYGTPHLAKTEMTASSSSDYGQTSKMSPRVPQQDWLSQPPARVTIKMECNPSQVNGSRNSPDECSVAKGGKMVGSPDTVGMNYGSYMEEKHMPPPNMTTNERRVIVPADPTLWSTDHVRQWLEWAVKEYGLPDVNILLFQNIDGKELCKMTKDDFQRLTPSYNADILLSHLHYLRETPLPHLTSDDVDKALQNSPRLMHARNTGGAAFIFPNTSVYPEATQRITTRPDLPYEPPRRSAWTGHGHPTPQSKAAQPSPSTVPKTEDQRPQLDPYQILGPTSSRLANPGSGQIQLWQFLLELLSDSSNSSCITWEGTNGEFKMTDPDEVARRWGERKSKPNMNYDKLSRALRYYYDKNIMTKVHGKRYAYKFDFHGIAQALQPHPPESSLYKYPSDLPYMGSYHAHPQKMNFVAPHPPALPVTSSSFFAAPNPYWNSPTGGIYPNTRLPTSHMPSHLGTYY
# Summary of the method: as §1
# ELF1 = ELF1 (Homo sapiens, UniProt P32519 1-619)
# Sequence of ELF1 (P32519 whole entry): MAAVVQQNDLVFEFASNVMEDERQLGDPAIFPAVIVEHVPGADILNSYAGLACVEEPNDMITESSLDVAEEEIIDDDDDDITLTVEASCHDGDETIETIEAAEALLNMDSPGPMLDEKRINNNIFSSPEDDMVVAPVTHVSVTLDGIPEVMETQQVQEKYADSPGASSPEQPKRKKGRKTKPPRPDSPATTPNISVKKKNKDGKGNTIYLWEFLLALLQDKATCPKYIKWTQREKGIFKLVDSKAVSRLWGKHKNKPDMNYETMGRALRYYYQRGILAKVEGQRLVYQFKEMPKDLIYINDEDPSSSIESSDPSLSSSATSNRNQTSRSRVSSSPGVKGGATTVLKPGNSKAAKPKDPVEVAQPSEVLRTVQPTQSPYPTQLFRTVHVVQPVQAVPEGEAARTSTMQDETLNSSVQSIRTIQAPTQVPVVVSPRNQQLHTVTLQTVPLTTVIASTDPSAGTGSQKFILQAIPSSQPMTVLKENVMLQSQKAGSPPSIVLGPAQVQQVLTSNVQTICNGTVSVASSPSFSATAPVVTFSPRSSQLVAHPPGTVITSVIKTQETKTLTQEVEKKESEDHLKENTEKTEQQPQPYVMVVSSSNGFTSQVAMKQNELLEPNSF
# Summary of the method: as §1
# SPIB = SPIB (Homo sapiens, UniProt Q01892 1-262)
# Sequence of SPIB (Q01892 whole entry): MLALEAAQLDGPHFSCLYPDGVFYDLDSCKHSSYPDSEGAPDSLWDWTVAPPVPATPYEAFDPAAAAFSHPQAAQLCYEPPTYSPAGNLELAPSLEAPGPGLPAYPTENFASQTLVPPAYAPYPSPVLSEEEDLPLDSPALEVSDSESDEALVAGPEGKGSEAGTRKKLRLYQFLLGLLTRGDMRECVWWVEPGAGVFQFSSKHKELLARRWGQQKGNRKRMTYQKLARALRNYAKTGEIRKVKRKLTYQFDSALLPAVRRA
# Summary of the method: as §1
# FEV = target: T4, FEV (Homo sapiens, UniProt Q99581 1-238)
# T4 sequence: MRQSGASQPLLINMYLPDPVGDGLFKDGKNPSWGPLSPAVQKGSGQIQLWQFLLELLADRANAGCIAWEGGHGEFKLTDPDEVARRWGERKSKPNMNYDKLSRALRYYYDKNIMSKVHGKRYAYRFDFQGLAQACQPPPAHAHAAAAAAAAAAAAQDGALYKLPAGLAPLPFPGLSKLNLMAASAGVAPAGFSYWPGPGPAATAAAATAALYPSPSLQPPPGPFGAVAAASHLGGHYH
# Summary of the method: as §1
# ETV5 = ETV5 (Homo sapiens, UniProt P41161 1-510)
# Sequence of ETV5 (P41161 whole entry): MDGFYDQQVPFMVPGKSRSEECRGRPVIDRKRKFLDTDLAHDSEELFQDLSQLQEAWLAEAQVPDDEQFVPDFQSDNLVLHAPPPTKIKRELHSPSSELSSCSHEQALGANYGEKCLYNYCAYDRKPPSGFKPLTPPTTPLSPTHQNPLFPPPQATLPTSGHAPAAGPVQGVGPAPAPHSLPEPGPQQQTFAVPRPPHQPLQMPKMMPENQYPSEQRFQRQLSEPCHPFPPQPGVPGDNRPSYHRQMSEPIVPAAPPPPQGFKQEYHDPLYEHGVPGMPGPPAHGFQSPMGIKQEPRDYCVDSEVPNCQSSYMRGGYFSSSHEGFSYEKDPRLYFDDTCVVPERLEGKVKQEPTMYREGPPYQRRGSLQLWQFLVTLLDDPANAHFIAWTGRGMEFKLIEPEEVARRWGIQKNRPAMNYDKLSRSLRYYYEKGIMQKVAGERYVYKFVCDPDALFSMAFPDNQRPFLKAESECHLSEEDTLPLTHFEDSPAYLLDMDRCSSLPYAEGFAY
# Summary of the method: as §1
# ELF4 = ELF4 (Homo sapiens, UniProt Q99607 1-663)
# Sequence of ELF4 (Q99607 whole entry): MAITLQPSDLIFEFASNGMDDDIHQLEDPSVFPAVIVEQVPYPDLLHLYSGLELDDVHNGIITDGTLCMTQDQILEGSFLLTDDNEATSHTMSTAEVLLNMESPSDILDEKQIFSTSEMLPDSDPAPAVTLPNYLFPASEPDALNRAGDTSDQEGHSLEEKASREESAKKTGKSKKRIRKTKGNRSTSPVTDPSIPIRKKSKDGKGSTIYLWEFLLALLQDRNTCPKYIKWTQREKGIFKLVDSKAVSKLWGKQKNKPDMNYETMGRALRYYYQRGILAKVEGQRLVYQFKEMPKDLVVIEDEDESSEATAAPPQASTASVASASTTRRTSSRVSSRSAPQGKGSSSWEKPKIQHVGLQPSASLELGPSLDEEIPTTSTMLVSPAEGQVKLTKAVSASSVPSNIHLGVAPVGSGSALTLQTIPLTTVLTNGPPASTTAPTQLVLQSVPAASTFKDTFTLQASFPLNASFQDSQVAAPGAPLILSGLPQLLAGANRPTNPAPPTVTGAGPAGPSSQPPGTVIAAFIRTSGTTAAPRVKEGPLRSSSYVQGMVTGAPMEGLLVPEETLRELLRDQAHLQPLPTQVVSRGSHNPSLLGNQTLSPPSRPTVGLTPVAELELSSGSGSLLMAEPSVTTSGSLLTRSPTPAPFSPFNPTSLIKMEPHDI
# Summary of the method: as §1
# ELK4 = target: T5, ELK4 (Homo sapiens, UniProt P28324-2 1-405)
# T5 sequence: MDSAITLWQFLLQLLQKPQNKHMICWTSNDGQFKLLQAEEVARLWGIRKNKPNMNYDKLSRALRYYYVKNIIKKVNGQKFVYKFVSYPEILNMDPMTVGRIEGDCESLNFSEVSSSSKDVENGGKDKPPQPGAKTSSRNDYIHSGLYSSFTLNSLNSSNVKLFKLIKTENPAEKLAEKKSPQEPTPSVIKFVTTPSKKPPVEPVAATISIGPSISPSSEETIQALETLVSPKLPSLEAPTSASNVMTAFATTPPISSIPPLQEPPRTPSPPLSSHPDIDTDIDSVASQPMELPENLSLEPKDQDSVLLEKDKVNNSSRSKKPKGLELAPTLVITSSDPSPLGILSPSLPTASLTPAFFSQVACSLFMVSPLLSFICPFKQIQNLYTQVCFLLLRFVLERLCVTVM
# Summary of the method: as §1
# ETV2 = target: T6, ETV2 (Homo sapiens, UniProt O00321 1-342)
# T6 sequence: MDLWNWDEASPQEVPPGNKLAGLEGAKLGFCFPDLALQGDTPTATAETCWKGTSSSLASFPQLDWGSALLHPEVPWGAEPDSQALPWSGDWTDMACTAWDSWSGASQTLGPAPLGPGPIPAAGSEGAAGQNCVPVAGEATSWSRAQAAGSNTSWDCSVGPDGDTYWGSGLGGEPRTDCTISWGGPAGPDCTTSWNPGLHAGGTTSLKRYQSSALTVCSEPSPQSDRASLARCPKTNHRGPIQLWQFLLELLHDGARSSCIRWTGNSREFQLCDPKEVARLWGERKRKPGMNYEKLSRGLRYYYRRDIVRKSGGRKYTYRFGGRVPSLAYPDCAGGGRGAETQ
# Summary of the method: as §1
# ELF3 = target: T7, ELF3 (Homo sapiens, UniProt P78545 1-371)
# T7 sequence: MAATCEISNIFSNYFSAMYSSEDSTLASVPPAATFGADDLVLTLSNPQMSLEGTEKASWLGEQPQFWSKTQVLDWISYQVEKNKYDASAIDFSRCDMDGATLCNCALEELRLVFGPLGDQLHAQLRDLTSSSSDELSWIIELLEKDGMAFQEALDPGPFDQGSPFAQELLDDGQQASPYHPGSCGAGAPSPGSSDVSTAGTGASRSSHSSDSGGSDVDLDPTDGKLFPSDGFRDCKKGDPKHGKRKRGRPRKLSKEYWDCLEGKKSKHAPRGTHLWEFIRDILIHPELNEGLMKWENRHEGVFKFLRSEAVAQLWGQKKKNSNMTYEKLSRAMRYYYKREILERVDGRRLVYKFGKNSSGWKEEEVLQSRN
# Summary of the method: as §1
# ETV1 = ETV1 (Homo sapiens, UniProt P50549 1-477)
# Sequence of ETV1 (P50549 whole entry): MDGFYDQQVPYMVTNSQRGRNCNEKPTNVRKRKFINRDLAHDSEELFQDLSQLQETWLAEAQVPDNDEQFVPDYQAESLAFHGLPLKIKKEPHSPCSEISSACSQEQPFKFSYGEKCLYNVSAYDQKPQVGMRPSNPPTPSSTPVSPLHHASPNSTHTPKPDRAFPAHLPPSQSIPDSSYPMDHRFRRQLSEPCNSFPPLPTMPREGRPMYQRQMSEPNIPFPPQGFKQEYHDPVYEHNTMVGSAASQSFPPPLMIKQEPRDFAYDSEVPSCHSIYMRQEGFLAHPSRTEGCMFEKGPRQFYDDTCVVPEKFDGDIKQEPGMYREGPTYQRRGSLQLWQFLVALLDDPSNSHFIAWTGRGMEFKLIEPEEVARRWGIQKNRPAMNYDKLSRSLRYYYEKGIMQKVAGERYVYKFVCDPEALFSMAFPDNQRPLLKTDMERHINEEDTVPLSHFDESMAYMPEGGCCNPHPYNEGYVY
# Summary of the method: as §1
# ETV3L = target: T8, ETV3L (Homo sapiens, UniProt Q6ZN32 1-361)
# T8 sequence: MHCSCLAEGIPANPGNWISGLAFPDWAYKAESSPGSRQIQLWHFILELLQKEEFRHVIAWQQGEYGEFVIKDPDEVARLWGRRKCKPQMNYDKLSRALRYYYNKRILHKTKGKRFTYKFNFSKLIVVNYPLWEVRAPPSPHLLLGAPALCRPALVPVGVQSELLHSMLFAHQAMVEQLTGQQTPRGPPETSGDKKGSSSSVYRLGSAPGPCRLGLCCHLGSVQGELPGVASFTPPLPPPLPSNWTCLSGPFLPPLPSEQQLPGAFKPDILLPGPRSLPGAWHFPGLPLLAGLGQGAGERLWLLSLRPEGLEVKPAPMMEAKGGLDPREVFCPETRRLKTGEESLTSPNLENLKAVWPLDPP
# Summary of the method: as §1
# ETS2 = target: T9, ETS2 (Homo sapiens, UniProt P15036 1-469)
# T9 sequence: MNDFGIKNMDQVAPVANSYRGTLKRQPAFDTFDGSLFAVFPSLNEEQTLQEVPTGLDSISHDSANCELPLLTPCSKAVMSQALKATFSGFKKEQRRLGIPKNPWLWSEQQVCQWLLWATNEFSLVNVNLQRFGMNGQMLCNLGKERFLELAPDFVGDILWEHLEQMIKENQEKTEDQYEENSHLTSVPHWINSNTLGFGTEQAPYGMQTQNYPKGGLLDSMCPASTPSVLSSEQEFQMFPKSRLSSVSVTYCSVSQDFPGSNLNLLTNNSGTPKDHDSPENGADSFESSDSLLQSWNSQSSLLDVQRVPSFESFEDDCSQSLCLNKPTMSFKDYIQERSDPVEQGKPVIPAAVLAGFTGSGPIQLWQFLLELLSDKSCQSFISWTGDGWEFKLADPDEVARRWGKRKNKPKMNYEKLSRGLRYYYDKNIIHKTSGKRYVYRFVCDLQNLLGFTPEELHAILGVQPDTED
# Summary of the method: as §1
# SPDEF = target: T10, SPDEF (Homo sapiens, UniProt O95238 1-335)
# T10 sequence: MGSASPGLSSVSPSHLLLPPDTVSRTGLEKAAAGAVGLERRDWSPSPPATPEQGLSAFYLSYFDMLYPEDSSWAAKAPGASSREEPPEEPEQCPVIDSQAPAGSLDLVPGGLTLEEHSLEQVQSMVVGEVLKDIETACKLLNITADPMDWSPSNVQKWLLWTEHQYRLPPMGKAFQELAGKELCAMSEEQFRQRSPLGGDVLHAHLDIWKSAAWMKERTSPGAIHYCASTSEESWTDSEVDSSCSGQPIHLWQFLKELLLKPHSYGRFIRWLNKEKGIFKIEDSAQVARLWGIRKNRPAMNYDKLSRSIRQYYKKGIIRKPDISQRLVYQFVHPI
# Summary of the method: as §1
# ETV7 = target: T11, ETV7 (Homo sapiens, UniProt Q9Y603 1-341)
# T11 sequence: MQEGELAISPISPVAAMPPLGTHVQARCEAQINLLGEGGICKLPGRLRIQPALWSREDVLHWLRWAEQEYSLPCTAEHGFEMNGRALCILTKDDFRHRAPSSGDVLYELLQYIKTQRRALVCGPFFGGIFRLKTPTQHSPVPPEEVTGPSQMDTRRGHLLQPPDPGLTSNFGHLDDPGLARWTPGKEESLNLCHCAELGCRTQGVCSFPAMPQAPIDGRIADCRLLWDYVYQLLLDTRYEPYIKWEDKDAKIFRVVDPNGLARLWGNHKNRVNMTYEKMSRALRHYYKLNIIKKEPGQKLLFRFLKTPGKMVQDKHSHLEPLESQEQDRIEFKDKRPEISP
# Summary of the method: as §1
# ETV3 = target: T12, ETV3 (Homo sapiens, UniProt P41162-2 1-143)
# T12 sequence: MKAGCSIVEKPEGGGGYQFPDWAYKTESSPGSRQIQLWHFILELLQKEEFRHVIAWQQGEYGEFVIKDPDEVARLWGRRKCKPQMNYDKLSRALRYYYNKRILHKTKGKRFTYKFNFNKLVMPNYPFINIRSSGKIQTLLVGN
# Summary of the method: as §1
# ETV6 = ETV6 (Homo sapiens, UniProt P41212 1-452)
# Sequence of ETV6 (P41212 whole entry): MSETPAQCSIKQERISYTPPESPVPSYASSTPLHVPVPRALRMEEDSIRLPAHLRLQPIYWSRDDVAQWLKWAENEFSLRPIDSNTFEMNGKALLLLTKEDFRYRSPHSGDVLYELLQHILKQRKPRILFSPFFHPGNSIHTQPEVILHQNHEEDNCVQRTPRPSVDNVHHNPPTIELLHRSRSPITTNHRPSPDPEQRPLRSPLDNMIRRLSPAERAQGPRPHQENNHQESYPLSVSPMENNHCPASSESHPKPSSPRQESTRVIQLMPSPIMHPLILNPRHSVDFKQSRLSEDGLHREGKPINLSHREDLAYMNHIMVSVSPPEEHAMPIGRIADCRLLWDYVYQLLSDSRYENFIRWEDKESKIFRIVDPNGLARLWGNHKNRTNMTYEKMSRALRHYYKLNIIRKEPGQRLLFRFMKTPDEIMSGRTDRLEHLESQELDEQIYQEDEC
# Summary of the method: as §1
sequence,measurement,setting,value
GGTATC,binding signal,ELK1,"1.07 fold enrichment (6-mer frequency, TF over GST control)"
same,binding signal,GABPA,"1.06 fold enrichment (6-mer frequency, TF over GST control)"
same,binding signal,ERG,"1.07 fold enrichment (6-mer frequency, TF over GST control)"
same,binding signal,ELF1,"1.09 fold enrichment (6-mer frequency, TF over GST control)"
same,binding signal,SPIB,"1.04 fold enrichment (6-mer frequency, TF over GST control)"
same,binding signal,FEV,"1.06 fold enrichment (6-mer frequency, TF over GST control)"
same,binding signal,ETV5,"1.06 fold enrichment (6-mer frequency, TF over GST control)"
same,binding signal,ELF4,"1.08 fold enrichment (6-mer frequency, TF over GST control)"
same,binding signal,ELK4,"1.13 fold enrichment (6-mer frequency, TF over GST control)"
same,binding signal,ETV2,"1.23 fold enrichment (6-mer frequency, TF over GST control)"
same,binding signal,ELF3,"1.23 fold enrichment (6-mer frequency, TF over GST control)"
same,binding signal,ETV1,"1.1 fold enrichment (6-mer frequency, TF over GST control)"
same,binding signal,ETV3L,"1.02 fold enrichment (6-mer frequency, TF over GST control)"
same,binding signal,ETS2,"1.01 fold enrichment (6-mer frequency, TF over GST control)"
same,binding signal,SPDEF,"1.33 fold enrichment (6-mer frequency, TF over GST control)"
same,binding signal,ETV7,"1.06 fold enrichment (6-mer frequency, TF over GST control)"
same,binding signal,ETV3,"1.04 fold enrichment (6-mer frequency, TF over GST control)"
same,binding signal,ETV6,"1.03 fold enrichment (6-mer frequency, TF over GST control)"
